# Source: PubChem (National Center for Advancing Translational Sciences (NCATS))
# APE1 inh-1: qHTS Assay for Inhibitors of the Human Apurinic/apyrimidinic Endonuclease 1 (APE1); DNA repair nuclease/redox regulator APEX1 (Homo sapiens), P27695; recombinant APE1, TAMRA/BHQ-2 abasic DNA cleavage fluorescence; Potency, µM (titrated, usually from 65.8 µM), for inactives: at the top dose activity change, negative = inhibition, most hits filed as inhibitors; actives 0.35% (n = 350,000); AID 2517, 2012;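 note: potency is the fitted concentration of half-maximal effect; plate controls were vehicle for no effect and reference inhibitor for full effect; nearly all actives have a fitted effect of over 55% in size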
# Target sequence (P27695 whole entry, looked up): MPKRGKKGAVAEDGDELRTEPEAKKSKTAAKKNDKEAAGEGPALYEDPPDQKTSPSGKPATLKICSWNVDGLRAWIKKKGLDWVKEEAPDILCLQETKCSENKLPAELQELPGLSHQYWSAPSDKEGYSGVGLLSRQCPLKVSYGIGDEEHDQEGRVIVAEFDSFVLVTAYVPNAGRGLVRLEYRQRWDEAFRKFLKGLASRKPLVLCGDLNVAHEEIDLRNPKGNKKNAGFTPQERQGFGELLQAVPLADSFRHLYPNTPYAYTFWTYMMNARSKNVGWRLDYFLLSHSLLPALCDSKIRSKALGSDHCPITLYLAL
#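 Measures dequenching upon AP-site incision of a 5'-TAMRA/3'-BHQ-2 THF-containing duplex, 50 nM; human APE1 0.75 nM after 15 min room-temperature exposure to compound; kinetic three-point read at one-minute spacing.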
# RECQ1 inh: qHTS Assay for Inhibitors of RecQ-Like Dna Helicase 1 (RECQ1); AID 2549, 2010; actives 0.54% (n = 240,000); Potency, µM (highest dose often 57.3 µM), for the others: at the top dose activity, negative = inhibition, most hits filed as inhibitors; RECQ1 DNA unwinding, red fluorescence kinetic read; ATP-dependent DNA helicase Q1 (Homo sapiens), P46063;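 note: potency is the fitted concentration of half-maximal effect; plate controls were vehicle for no effect and no enzyme for full effect; nearly all actives have a fitted effect of over 30% in size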
#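 RECQ1T1 50 nM; forked duplex (20 bp + 30-nt ss tails) 200 nM, ATP 2 mM final; pH 8.0, 2 mM MgCl2, 2.5 ug/ml poly(dI-dC); 15 min compound preincubation; discontinuous kinetic read over 2 h at RT.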
# FEN1 inh: qHTS Assay for the Inhibitors of Human Flap endonuclease 1 (FEN1); P39748; actives 0.35% (n = 390,000); Potency, µM (top dose mostly 114 µM), without a hit: top-dose activity change, negative = inhibition, hits mostly inhibitors; Recombinant FEN1 flap cleavage, fluorescence, 15 min; note: potency is the fitted concentration of half-maximal effect; nearly all actives have a fitted effect of over 65% in size
#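 In this screen, 50 nM flap DNA substrate was added to 10 nM FEN1 pretreated with compound for 15 min at room temperature; cleavage was followed with reads at 0 and 15 min, and Hill fitting gave concentration–response parameters.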
# PI5P4K alpha inh: qHTS for Inhibitors of phosphatidylinositol 5-phosphate 4-kinase (PI5P4K) | AID 652105, 2013 | actives 1.2% (n = 330,000) | Phosphatidylinositol 5-phosphate 4-kinase type-2 alpha (Homo sapiens), P48426 | max response, % | PI5P4Kalpha enzyme, ADP-Glo luminescence, 60 min; stronger effect = lower value; active = max response of -50% or lower; inconclusive = between -30% and -50%; inactive = -30% or higher; note: value at the top dose of about 77 µM
# Target sequence (P48426 whole entry, looked up): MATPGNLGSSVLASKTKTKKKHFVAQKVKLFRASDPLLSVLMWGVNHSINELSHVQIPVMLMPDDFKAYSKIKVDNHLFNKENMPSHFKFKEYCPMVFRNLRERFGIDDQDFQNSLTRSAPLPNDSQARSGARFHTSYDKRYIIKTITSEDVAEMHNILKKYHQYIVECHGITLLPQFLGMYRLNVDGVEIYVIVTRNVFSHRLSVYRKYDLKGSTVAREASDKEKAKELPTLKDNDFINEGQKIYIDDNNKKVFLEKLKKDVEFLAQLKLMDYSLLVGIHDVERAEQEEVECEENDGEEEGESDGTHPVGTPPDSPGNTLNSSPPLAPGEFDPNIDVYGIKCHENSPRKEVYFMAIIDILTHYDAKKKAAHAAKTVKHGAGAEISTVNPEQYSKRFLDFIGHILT
#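 Single end-point luminescence (ADP-Glo) quantified ADP from PI5P4Kalpha turnover; ATP 5 microM final, 1 h at RT, 0.1% CHAPS and 0.28 mM EGTA in HEPES pH 7.4.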
# BLM helicase inh: qHTS Assay for Inhibitors of Bloom's syndrome helicase (BLM) | RecQ-like DNA helicase BLM (Homo sapiens), P54132 | recombinant BLM DNA unwinding, fluorescence dequenching | Potency, µM (doses to about 56.1 µM), for the others: at the highest dose activity change, negative = inhibition, most hits filed as inhibitors | actives 0.2% (n = 350,000) | AID 2528, 2010;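 note: potency is the fitted concentration of half-maximal effect; plate controls were vehicle for no effect and no enzyme for full effect; nearly all actives have a fitted effect of over 35% in size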
# WRN helicase inh: qHTS for Inhibitors of WRN Helicase; WRN helicase unwinding, fluorescent forked duplex, kinetic; Potency, µM (series often up to 114 µM), for inactives: at the highest dose activity change, negative = inhibition, hits mostly inhibitors; Bifunctional 3'-5' exonuclease/ATP-dependent helicase WRN (Homo sapiens), Q14191; AID 651768, 2012; actives 0.46% (n = 360,000); note: potency is the fitted concentration of half-maximal effect; nearly all actives have a fitted effect of over 55% in size
#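 WRN at 20 nM final preincubated with compound 15 min at room temperature; reaction started with 100 nM fluorophore/quencher forked duplex oligonucleotide and 2 mM ATP final. Unwinding followed kinetically by red fluorescence (ex 525, em 598 nm).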
# APE1 dye cs: Counterscreen for APE1 Inhibitors: Fluorescent Dye Displacement Assay. shares compounds with APE1 inh-1. DNA fluorescent dye displacement counterscreen, fluorescence. Potency, µM (titrated, usually from 28.5 µM), for inactives: top-dose activity change, negative = inhibition, actives largely listed as inhibitors. actives 7% (n = 480);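 note: loss of thiazole orange fluorescence as the dye is displaced from duplex DNA; potency is the fitted concentration of half-maximal effect; 0% = ThO with dsDNA and no compound and -100% = ThO without dsDNA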
# EndoIV counter: Counterscreen for APE1 Inhibitors: qHTS Assay for Inhibitors of Endonuclease IV. shares compounds with APE1 inh-1. E. coli Endo IV, fluorogenic AP-site DNA cleavage. Potency, µM (titrated, usually from 27.1 µM), without a hit: at the highest dose activity change, negative = inhibition, most hits filed as inhibitors. actives 4% (n = 560). AID 2565, 2010;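 note: potency is the fitted concentration of half-maximal effect; plate controls were uninhibited enzyme wells for no effect and no enzyme buffer wells for full effect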
# APE1 inh-2: Confirmation qHTS Assay for Inhibitors of the Human Apurinic/apyrimidinic Endonuclease 1 (APE1). shares compounds with APE1 inh-1. purified APE1, fluorogenic abasic-site DNA cleavage. Potency, µM (series often up to 57.1 µM), for the others: at the top dose activity change, negative = inhibition, usual class: inhibitors. actives 44% (n = 750). AID 2572, 2010; note: potency is the fitted concentration of half-maximal effect; nearly all actives have a fitted effect of over 30% in size
# APE1 FP inh: qHTS FP-Based Assay for Inhibitors of the Human Apurinic/apyrimidinic Endonuclease 1 (APE1) | shares compounds with APE1 inh-1 | APE1 binding to TAMRA-labelled double-stranded DNA, fluorescence polarization displacement | Potency, µM (titrated, usually from 28.5 µM), without a hit: at the highest dose activity, negative = inhibition, hits mostly inhibitors | actives 7% (n = 480) | AID 2573, 2010; note: potency is the fitted concentration of half-maximal effect
# The depositor's hits bear a star; i = inactive; ? = inconclusive; . = no result given; [ ] = dose if it differs, or a comment. The list is not random: actives were taken first. Their share in the collection is about 1.5%. Unless noted, calls come from the whole dose curve; as a rule, active = well fitted curve in the direction sought with a large enough effect; inconclusive = small, poorly fitted or top-dose-only effect, or another doubt; inactive = no such curve, though single readings can be large; an effect the other way counts as inactive or inconclusive. Unless noted, % is set by controls: 0 for no effect and ±100 for the full control effect.
SMILES,APE1 inh-1,RECQ1 inh,FEN1 inh,PI5P4K alpha inh,BLM helicase inh,WRN helicase inh,APE1 dye cs,EndoIV counter,APE1 inh-2,APE1 FP inh
O=C(CCCN1C(=O)/C(=C\c2cccs2)SC1=S)Nc1cccc(C(=O)O)c1,9%,-5%,3%,-2,-3%,-12%,.,.,.,.
CCCCCCCCCCCCCCCC[n+]1ccc(/C=N/O)cc1,14%,-3%,5%,-60*,?,1%,.,.,.,.
CCn1cc(S(=O)(=O)c2ccccc2)c(=O)c2cc(F)c(N3CCCCCC3)cc21,.,.,-16%,.,-8%,.,.,.,.,.
Cc1noc(C)c1-c1ccc2ncnc(NCc3cccs3)c2c1,14µM*,3%,.,.,-9%,.,?,-52%[57.1 µM],32µM*,36%[57.1 µM]
CCOc1ccc(Nc2cc(C)c3ccccc3n2)cc1,2%,.,2%,15,-7%,-7%[57.1 µM],.,.,.,.
Nc1nnc2c(n1)[nH]c1ccccc12,.,.,1%,.,-7%,.,.,.,.,.
COc1ccccc1-c1nnc(SC/C(O)=C(\C#N)c2nc3ccccc3[nH]2)n1C1CCCCC1,20%,-10%,-9%,?,-4%,-23%,.,.,.,.
O=C(CSc1nc2cc(Cl)c(Cl)cc2[nH]1)c1ccc2c(c1)OCO2,?,-2%,-9%,0,-15%,-23%,36%,-2%,?,10%
COc1ccc(S(=O)(=O)N2CCN(c3ccc(C)cc3C)CC2)cc1OC,-7%,i,?,-1,-7%,-4%,.,.,.,.
CN(C)CCCNC(=O)c1ccccn1,0%,i,-6%,.,-1%,7%,.,.,.,.
O=C1C2=C(S[C@@H]3O[C@H](CO)[C@@H](O)[C@H](O)[C@H]3O2)C(=O)c2ccccc21,-6%,-5%,.,.,-27%,.,.,.,.,.
CCN(C(=O)CSc1nc2n[nH]c(C)c2c(=N)n1-c1cccc(OC)c1)c1cccc(C)c1,.,.,-21%,.,-11%,.,.,.,.,.
CCOc1ccc(CCNC(=O)C2CCC(CNS(=O)(=O)c3ccc(Cl)cc3)CC2)cc1OCC (configuration not stated),.,.,-9%,.,0%,.,.,.,.,.
Nc1ccc(N)c(C(=O)O)c1,1.3µM*,11µM*,?,-91*,5.6µM*,32µM*,.,.,2.2µM*,.
CCOc1cc(-c2c(C#N)c(=O)[nH]c3c2c(C)nn3-c2ccc(F)cc2)ccc1O,0%,-9%,7%,-56*,2%,-34%,.,.,.,.
CC1CC(=O)c2c(cc3c(-c4c(O)cc(O)c5c(O)c6c(cc45)OC(C)CC6=O)c(O)cc(O)c3c2O)O1 (configuration not stated),?,18µM*,14µM*,-80*,-21%,?,4.5µM*,?,?,-12%
O=C(O)c1ccc(-c2ccc(/C=C3\NC(=O)N(Cc4ccc(Cl)cc4)C3=O)o2)cc1Cl,?,?,28µM*,-69*,30%,22µM*,.,.,16µM*,.
COc1ccc(/C=C2/CCCC(CN(C)C)C2=O)cc1 (configuration not stated),.,.,12%,2,.,?,.,.,.,.
Cc1cc(/C=C2/C(=O)NN(c3ccccc3)C2=O)c(C)n1-c1ccc(O)cc1,0%,-8%,-4%,-20,-1%,-19%,.,.,.,.
CC(C)(C)c1ccccc1NC(=O)c1cnn2c(C(F)F)cc(-c3ccccc3)nc12,.,.,-2%,.,-3%,.,.,.,.,.
COC(=O)c1ccccc1C(=O)c1cccc2ccccc12,16%,.,-11%,5,-4%,8%,.,.,.,.
CCOC(=O)/C=C1/N(C)c2ccccc2C1(C)C,6%,i,3%,6,-1%,-10%,.,.,.,.
Cc1ccc(Cl)cc1NC(=O)CCNC(=O)N1CC(=O)Nc2ccccc21,-12%,.,-1%,-1,2%,0%,.,.,.,.
O=C(O)CC[C@@H](C(=O)O)N1C(=O)c2ccccc2C1=O,?,-5%,11%,1,0%,-6%,-4%,6%,?,-2%
COc1ccc(-c2cn3cccnc3n2)cc1NC(=O)c1ccc(Br)o1,-6%,?,?,.,-1%,-17%,.,.,-25%,.
CC1CCOC(c2coc3ccccc3c2=O)O1 (configuration not stated),15%,-18%,-9%,-6,1%,-7%,.,.,.,.
